Test results as given in article PMC4336329 (PLoS ONE, 2015).
In all, about 310,000 compounds went through this assay and about 14,000 (4.5%) showed an effect of 50% or more. Effects have a minus sign here. What follows is part of a selection rich in strong results, with near analogues and random picks from the rest.

Each compound was assayed against human ether-à-go-go-related gene (hERG) potassium channel (human, UniProt Q12809) (assay: primary screen, population patch clamp on CHO cells stably expressing hERG; higher = less effect of the substance).
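Also: peak tail current of the secondary pulse compared with the same well before compound.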

Chain of human ether-à-go-go-related gene (hERG) potassium channel (Q12809 whole entry, looked up): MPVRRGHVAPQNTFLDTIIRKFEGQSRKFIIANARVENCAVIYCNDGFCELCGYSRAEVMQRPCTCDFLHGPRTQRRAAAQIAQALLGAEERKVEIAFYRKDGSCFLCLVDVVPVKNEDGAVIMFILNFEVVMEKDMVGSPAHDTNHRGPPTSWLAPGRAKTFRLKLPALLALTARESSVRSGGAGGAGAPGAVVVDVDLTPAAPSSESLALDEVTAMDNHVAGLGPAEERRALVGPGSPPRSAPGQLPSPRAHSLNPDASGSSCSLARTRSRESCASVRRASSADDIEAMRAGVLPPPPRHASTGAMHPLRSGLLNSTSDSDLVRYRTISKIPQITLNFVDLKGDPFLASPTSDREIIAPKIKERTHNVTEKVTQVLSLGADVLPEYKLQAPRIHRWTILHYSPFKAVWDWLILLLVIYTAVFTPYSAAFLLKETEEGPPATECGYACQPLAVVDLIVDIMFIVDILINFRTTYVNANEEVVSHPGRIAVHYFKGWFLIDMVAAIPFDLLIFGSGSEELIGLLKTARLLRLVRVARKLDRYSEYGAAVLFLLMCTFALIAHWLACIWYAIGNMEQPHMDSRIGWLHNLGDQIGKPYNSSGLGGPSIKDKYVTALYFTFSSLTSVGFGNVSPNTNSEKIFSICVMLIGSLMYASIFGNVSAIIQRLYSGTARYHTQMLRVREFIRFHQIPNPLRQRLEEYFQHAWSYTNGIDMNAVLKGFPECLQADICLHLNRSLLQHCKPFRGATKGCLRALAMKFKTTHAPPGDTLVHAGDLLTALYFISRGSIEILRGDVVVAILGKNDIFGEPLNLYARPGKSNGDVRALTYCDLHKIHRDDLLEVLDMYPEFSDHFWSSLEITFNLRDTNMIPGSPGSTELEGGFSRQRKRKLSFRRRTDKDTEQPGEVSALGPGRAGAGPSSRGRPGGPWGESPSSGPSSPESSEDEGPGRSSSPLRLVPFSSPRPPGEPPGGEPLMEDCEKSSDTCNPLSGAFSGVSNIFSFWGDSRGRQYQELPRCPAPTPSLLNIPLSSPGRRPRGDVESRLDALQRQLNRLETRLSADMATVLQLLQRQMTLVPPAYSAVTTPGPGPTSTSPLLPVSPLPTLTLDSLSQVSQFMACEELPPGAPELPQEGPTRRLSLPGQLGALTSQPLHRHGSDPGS

SMILES | hERG current change (%, negative = inhibition) at 10uM
CCCCC1=CC2=CC(=O)C(C)(OC(=O)CC)C(=O)C2=CN1CCc1c[nH]c2ccccc12 (stereo not drawn) | -3.97%
O=[N+]([O-])c1ccc(-c2c(-c3ccccc3)ncc3cc(F)ccc23)cc1 | 1.58%
COc1ccc(CNc2c(CO)cnc3c2cnn3C)cc1 | -13%
COc1ccc(S(=O)(=O)NCCSCc2ccccc2C)cc1Br | -1.29%
COc1cccc(N(CC(=O)NCC2CCCO2)C(=O)CNS(=O)(=O)c2ccccc2)c1 (stereo not drawn) | 23.1%
CC(C)(C)OC(=O)NCCCCCNC(=O)c1[nH]cnc1C(=O)Nc1ccccc1 | -53.2%
Cc1cc(C)c2nc(C)cc(N/N=C/c3ccc(O)cc3)c2c1 | -33.7%
CCCCOC(=O)C1=C(C)NC(=O)NC1c1ccccc1 (stereo not drawn) | 6.12%
Cc1cc(NC(=O)CSc2nnc(-c3cccnc3)n2C2CCCCC2C)no1 (stereo not drawn) | 3.83%
O=C(O)c1ccc([N+](=O)[O-])c2c1C(=O)c1ccccc1C2=O | 23.5%
COc1ccc(-c2cc(C(F)(F)F)n3ncc(C(=O)N(C)Cc4ccccc4)c3n2)cc1 | -17%
Cc1ccc(C(=O)NCCN2C3=NC[C@H](C(C)C)N3C[C@H]2Cc2ccc(O)cc2)cc1Br | -26.3%
CC1=CC(C)(C)N(C(=O)c2ccccc2)c2ccccc21 | -8.02%
O=C(Nc1ccc(Cl)cc1C(=O)N1CCCC1)c1cccc([N+](=O)[O-])c1 | -12%
CSc1ccc(CNC2CC2)cc1.Cl | -7.3%
COc1ccc(/C=C/c2cc(C(F)(F)F)on2)cc1 | 16.4%
Cc1ccc(Cl)cc1S(=O)(=O)N1CCC(C(=O)NC2CCN(Cc3ccccc3)CC2)CC1 | -71.5%
CCOc1ccc(NC(=O)c2sc3nc(C)nc(N4CCOCC4)c3c2C)cc1 | -50.7%
S=C(Nc1ccccc1)N1CCN(Cc2ccccc2)CC1 | -4.13%
COC/C=C/C1=CC2=CC(=O)C(C)(OC(=O)c3cnc4ccccc4n3)C(=O)C2=CN1c1ccc(OC)cc1 (stereo not drawn) | -4.95%
CN(CC(=O)Nc1ccccc1Cl)C(=O)COC(=O)C1=COCCO1 | 5.89%

SMILES | hERG current change (%, negative = inhibition) at 10uM
CCN(CC(=O)Nc1ccc(Br)c(C)c1)CC(=O)NC(C)C | -4.86%
O=Cc1coc2ccc3ccccc3c2c1=O | 14.5%
CCOC(=O)c1ccc(NC(=S)N(CCCN2CCCCCC2)Cc2ccco2)cc1 | -73.7%
Cc1cc(NC(=O)c2cnn3c(C(F)(F)F)cc(-c4ccc(Br)cc4)nc23)no1 | 24.4%
CCCN1CCC(=O)N(CCOc2ccccc2)CC1 | -6.3%
N#Cc1ccc(OCC(=O)OCCCOC(=O)COc2ccc(C#N)cc2)cc1 | -66.8%
O=C(NNC(=S)NCc1ccc(Cl)cc1)c1ccc2c(c1)OCO2 | 6.73%
CCCCCn1c(SCC(=O)CC(=O)OCC)nc2cc(C(=O)N3CCC(C(N)=O)CC3)ccc2c1=O | -17.7%
COc1ccc(C2C(=O)N(C3CCCCC3)CC(=O)N2C2CCCCC2)cc1 (stereo not drawn) | -51.7%
COc1ccc(Cl)cc1C(=O)NCC(c1ccco1)N1CCCC1 (stereo not drawn) | -44.5%
Cc1c(Cl)cccc1NC(=O)CCC(=O)NNC(=O)c1ccco1 | 18.3%
COC(C(=O)Nc1ccc(S(=O)(=O)Nc2ccc(C)c(C)c2)cc1)c1ccccc1 (stereo not drawn) | 15.3%
CC(=O)Nc1ccc(S(=O)(=O)CCC(=O)O)cc1 | 17.5%
COCCCNC(=O)c1ccc2nc3ccccc3c(=O)n2c1 | 14.7%
O=S(=O)(c1ccc2c(c1)OCCO2)N1CCC(n2nnc3cc(F)ccc32)CC1 | -38.7%
c1cn(CCCNc2ncnc3nc[nH]c23)cn1 | 8.93%
O=C(C1=C[C@H](c2ccccc2)C[C@H](OCc2ccc(CO)cc2)O1)N1CCN(Cc2ccc3c(c2)OCO3)CC1 | -39.5%
COCC(=O)N(C)CC1CCCN(CCc2ccccc2OC)C1 (stereo not drawn) | 7.26%
O=C(/C=C/c1ccco1)Nc1ccc(CN2CCOCC2)cc1 | -31.3%
Cc1ccccc1NC(=O)C1CCN(c2cc(-c3ccccc3)nc3ncnn23)CC1 | -8.86%
CSc1ccc(/C=C(/NC(=O)c2ccccc2)C(=O)NCCN2CCOCC2)cc1 | -44.8%
